PubChem BioAssay AID1852 (Sanford-Burnham Center for Chemical Genomics, 2009)
Screen size: about 2,500 compounds; about 1,100 (44%) were called active. So high a share suggests a set chosen from earlier hits. The list shows a part of the results. Values without a mark were called inactive.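 How the source made its calls: active means inhibition above 50% at 4 µM in the single-point screen; inactive means inhibition of 50% or less.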

Assay: TNF-a-driven NF-kB reporter inhibitors, primary screen, selectivity assay for NOD1/NOD2 signaling inhibitor project, cell-based, HEK293T NF-kB-Luc, luminescence (AID 1852)
Details: TNF-a induced, 14 h, at 4 µM, stronger effect = higher value

Row | Compound | inhibition
1 | CN1CCN(c2ccc(C(CC(N)=O)NC(=O)c3ccccc3)cc2[N+](=O)[O-])CC1 (centres undefined) | 10.7%
2 | CC(=O)N(Cc1ccc(F)cc1)C1=C(NCCc2ccccc2)C(=O)c2ccccc2C1=O | 102% (active)
3 | Cc1csc2ncnc(N3CCN(C(=S)Nc4ccc(F)cc4F)CC3)c12 | 66.9% (active)
4 | COc1ccc(NC(=O)c2ccc(-c3ccccc3)cc2)cc1NS(=O)(=O)c1ccc(F)cc1 | 59.9% (active)
5 | COc1ccc(-c2cn(-c3ccc(C)cc3C)c(=S)[nH]2)cc1OC | 18.3%
6 | CCOC(=O)C(=CNc1ccc2c(c1)c1ccccc1n2CC)C(=O)OCC | 17.5%
7 | COc1ccccc1COc1ccc2c(C)c(CCC(=O)O)c(=O)oc2c1C | 5.6%
8 | CCOC(=O)c1ccc(NC(=O)C2CCCN(S(=O)(=O)c3ccc(F)cc3)C2)cc1 (centres undefined) | -6.1%
9 | O=C(/C=C/c1ccco1)Oc1cc(Br)cc(/C=N/NC(=O)c2ccccc2O)c1 | 44.6%
10 | Cc1ccc(C)c(OCC(=O)Nc2nc3ccc([N+](=O)[O-])cc3s2)c1C | 43.5%
11 | COc1cc(CNc2ccc3[nH]c(=O)[nH]c3c2)cc(Br)c1OCc1ccccc1F | 61% (active)
12 | Cc1ccc(OCCCCn2cnc3ccccc32)cc1 | 26.7%
13 | Cc1ccc(C(C)C)c(OCc2ccc(C(=O)N/N=C/c3cccc(O)c3O)cc2)c1 | 17.2%
14 | O=C(Sc1cccc2cccnc12)c1ccccc1Br | 105% (active)
15 | O=C(N/N=C/c1ccccn1)c1sc2ccccc2c1Cl | 85.8% (active)
16 | COc1ccc(-n2cnc3ccccc32)cc1 | 53.9% (active)
17 | COCC1CCCN(C(=O)c2cc(COc3ccc4ncccc4c3)on2)C1 (centres undefined) | 33.2%
18 | CCS(=O)(=O)c1nnnn1-c1ccccc1S(C)(=O)=O | 43.2%
19 | COc1cc(/C=C2/C(=O)NN(c3cccc(Cl)c3)C2=O)cc(OC)c1O | 99.4% (active)
20 | C=CC[n+]1c(-c2ccc(Cl)cc2Cl)csc1Nc1ccc(NC(C)=O)cc1 | 64% (active)
21 | Cc1ccccc1-c1nc(CSc2nc3c(c(=O)[nH]2)CCC3)c(C)o1 | 59.5% (active)
22 | COc1ccc(NC(=O)/C(Cl)=C(/Cl)S(=O)(=O)Cc2ccccc2)cn1 | 92.3% (active)
23 | COc1cccc(OCCOc2ccc(/C=C3/SC(=S)NC3=O)cc2)c1 | -114%

Row | Compound | inhibition
24 | O=C1/C(=C\c2cc(Cl)c(O)c(Cl)c2)SC(=S)N1Cc1ccccc1 | 82.7% (active)
25 | CCCCCCCCC[n+]1cccc2c3ccccc3ccc21 | 83.9% (active)
26 | CC(Sc1nnc2c(n1)[nH]c1ccccc12)C(=O)NC1CCCCC1 (centres undefined) | 30%
27 | CCOc1ccc(-c2csc(/C(C#N)=C\c3ccc(O)c([N+](=O)[O-])c3)n2)cc1 | 0.4%
28 | C/C(=N\NC(=O)c1cc(Cl)ccc1O)c1ccc(Br)s1 | 48%
29 | Cc1ccc(/C=C2\SC(=S)N(CCCC(=O)NNC(=O)c3ccccc3O)C2=O)cc1 | 67.9% (active)
30 | Cc1nc(N)c(C#N)c(-c2cccnc2)c1-c1ccccc1 | 98.5% (active)
31 | Cc1ccc(C(=O)c2cnc3cc4c(cc3c2S(=O)(=O)c2ccccc2)OCCO4)cc1 | -56.6%
32 | O=C(COc1ccc(C(=O)c2ccccc2)cc1)Nc1cccnc1 | 46.8%
33 | CCn1c(NC(=O)/C=C/c2ccc(F)cc2)nc2ccccc21 | 0%
34 | O=C(NC(=S)N(CCCCO)C1CCCCC1)c1sc2ccccc2c1Cl | 104% (active)
35 | O=C(CCl)N1c2ccccc2SCC1c1ccccc1 (centres undefined) | 32.2%
36 | O=C(c1ccc(-c2ccccc2)cc1)N1CCN(c2ccccn2)CC1 | 18.3%
37 | Cc1cc(C(=O)COC(=O)c2ccccc2Br)c(C)n1CC1CCCO1 (centres undefined) | -5.9%
38 | Cc1cc(/C=N/Nc2nc(N)ncc2[N+](=O)[O-])c(C)n1-c1ccccc1F | 26.6%
39 | Cc1ccc(NC(=O)c2nc(S(=O)(=O)Cc3ccccc3C)ncc2Cl)cc1C | 5.2%
40 | Cc1ccc2c(C(=O)CCl)c(C)[nH]c2c1 | 83.2% (active)
41 | N#CC1=C(N)N2C(=C(C#N)C1c1ccc(Br)cc1)Nc1ccccc12 (centres undefined) | 86.9% (active)
42 | CC(CN1CCOCC1)OC(=O)Cc1ccc(Cl)cc1 (centres undefined) | 12.4%
43 | O=C(Nc1nnc(-c2ccco2)o1)c1ccc2ccccc2c1 | 77.9% (active)
44 | COc1cccc(NC(=O)CSc2nc3ccccc3c(=O)n2C)c1 | 12.1%
45 | COc1ccc2cc3c(N)nn(C(=O)c4ccccc4[N+](=O)[O-])c3nc2c1 | 79.5% (active)
46 | COc1cccc(-n2nc(C#N)c(Cl)cc2=O)c1 | 45.7%

Row | Compound | inhibition
47 | Fc1ccc(CNc2ncnc3cc(Cl)ccc23)cc1 | 39.9%
48 | Cc1ccc(N=Nc2ccc(O)c3ncccc23)cc1 | 96.9% (active)
49 | O=C(NC(=S)N1CCN(Cc2ccc3c(c2)OCO3)CC1)c1cccc(Br)c1 | 76.1% (active)
50 | CCn1c(SCc2nc3scc(-c4ccccc4)c3c(=O)[nH]2)nnc1-c1cccs1 | 1.6%
51 | Cn1c2ccccc2c(=O)c2c(=O)n(C3CCCCC3)c(-c3ccco3)nc21 | 78.9% (active)
52 | COc1ccc(N2CCN(S(=O)(=O)c3ccc4c(c3)NC(=O)C(C)S4)CC2)cc1 (centres undefined) | 23.6%
53 | O=C(c1ccc(Cl)cc1)C1CCCN(Cc2cnn(-c3ccccc3)c2)C1 (centres undefined) | 5.5%
54 | O=C(NC1CCCC1)c1sc(=S)n2c1[nH]c(=O)c1ccccc12 | 72.6% (active)
55 | COc1cc(C(=O)Nc2sc3c(c2C(=O)NCc2ccco2)CCCC3)cc(OC)c1OC | -39.2%
56 | O=C1NC(=S)S/C1=C\c1cc2ccccc2nc1N1CCCCC1 | 42%
57 | O=C(Nc1nc(-c2ccc3c(c2)OCO3)cs1)c1ccncc1 | 34.9%
58 | CN1C(=O)C(C)(C)c2cc(S(=O)(=O)N3CCN(c4ccccc4)CC3)ccc21 | 16%
59 | C=C(C(=O)c1ccccc1)C(CC(=O)c1ccccc1)c1ccccc1 (centres undefined) | -23.3%
60 | CCNS(=O)(=O)c1ccc(NC(=O)Cn2cc([N+](=O)[O-])cn2)cc1 | 25%
61 | COc1ccc(N2CCN(C(=O)c3ccc(CNS(=O)(=O)c4ccc(C)cc4)cc3)CC2)cc1 | 35.1%
62 | CCNC(=O)/C(C#N)=C/c1c(N2CCN(c3ccc(OC)cc3)CC2)nc2c(C)cccn2c1=O | 15.3%
63 | COc1cccc(/C=C2/SC(=S)N(CCCC(=O)Nc3ccc(O)cc3)C2=O)c1 | 19.5%
64 | C/C(=N\NC(=O)c1ccccc1Cl)c1ccccn1 | 97.3% (active)
65 | CC(Nc1ncnc2ccccc12)c1ccccc1 (centres undefined) | 83.3% (active)
66 | COCCN(Cc1ccccc1)C(=O)c1cc(-c2ccc(OC)c(OC)c2)nc2ccccc12 | 20%
67 | O=C(Nc1sc2c(c1C(=O)O)CCCC2)c1ccc(Cl)cc1 | 29.8%
68 | O=C(NCc1ccco1)c1sc(=S)n2c1[nH]c(=O)c1ccccc12 | 54.1% (active)
69 | C/C(CC(=O)Nc1cccnc1)=N\NC(=O)c1ccc([N+](=O)[O-])c(Cl)c1 | 15.3%

Row | Compound | inhibition
70 | COc1ccc(Cl)cc1NC(=O)CSc1nnc(Cc2cccn2C)n1-c1ccc(F)cc1 | 35.1%
71 | COCCn1c(C)cc(C(=O)COC(=O)c2cccc(O)c2)c1C | 81.1% (active)
72 | O=C(NN=C1c2ccccc2-c2ccccc21)c1cccc(Br)c1 | 21.6%
73 | O=C(Nc1ccc(S(=O)(=O)N2CCOCC2)cc1)c1cc(-c2cc(Cl)ccc2O)n[nH]1 | -2.1%
74 | O=C(Nc1ccccc1C(=O)Nc1nnc(C(F)(F)F)s1)c1ccccc1 | 51% (active)
75 | COc1cc(NC(=O)c2ccccc2NS(=O)(=O)c2ccc(Cl)s2)cc(OC)c1 | 84.9% (active)
76 | CCN1C/C(=C/c2ccc(OC)c(O)c2)C(=O)/C(=C/c2ccc(OC)c(O)c2)C1 | 101% (active)
77 | COC(=O)N1C(=O)[C@](CC(C)C)(c2ccccc2)N1C(=O)OC | 45.2%
78 | CN(c1ccccc1)S(=O)(=O)c1ccc(C(=O)Nc2nnc(-c3ccc(F)cc3)o2)cc1 | 95% (active)
79 | COc1cccc(NS(=O)(=O)c2ccc3c(c2)CCN3C(C)=O)c1 | 41.6%
80 | COc1ccc(-c2nn(-c3ccccc3)cc2/C=N/NC(=O)c2ccc(Br)o2)cc1 | 94.1% (active)
81 | COc1ccc(NS(=O)(=O)c2ccc(-c3cnc(C4CC4)o3)cc2)cc1OC | 38.9%
82 | Cc1ccc(Cn2ccsc2=NC(=O)CCl)cc1 | 46.5%
83 | Cc1ccc2cccc(NS(=O)(=O)c3ccccc3)c2n1 | 62.8% (active)
84 | CC(C)=CCc1c(O)cc2oc3c(CC=C(C)C)c(O)c(O)c(CC=C(C)C)c3c(=O)c2c1O | 15.6%
85 | O=C(CN1CCc2cc3c(cc2C1)OCCCO3)Nc1c(F)cccc1F | -3.8%
86 | CC(C)(C)C1CCC2(CC1)C(C#N)=C(SCC(=O)NC1CCCCC1)NC(=O)C2C#N (centres undefined) | -10.7%
87 | Cc1cc(C(=O)CN2C(=O)c3ccccc3S2(=O)=O)c(C)n1CC1CCCO1 (centres undefined) | 96.8% (active)
88 | CC1(C)CC(=O)C2=C(C1)Oc1nc3ccccc3cc1C2C(C#N)C#N (centres undefined) | 29.6%
89 | Cc1ccc(-c2nnc(SCC(=O)Nc3ccccc3F)o2)cc1 | 37.8%
